The values that follow come from PMC4336329 (PLoS ONE, 2015).

SMILES strings stand for the structures. About 14,000 (4.5%) of roughly 310,000 compounds showed an effect of 50% or more. Effects have a minus sign here. Only a selection was taken, and strong results are over-represented in it overall.
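Note: peak tail current of the secondary pulse compared with the same well before compound.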

For this assay, the target named is human ether-à-go-go-related gene (hERG) potassium channel (human, UniProt Q12809). Description: primary screen, population patch clamp on CHO cells stably expressing hERG; higher = less effect of the substance.
human ether-à-go-go-related gene (hERG) potassium channel, sequence (Q12809 whole entry, looked up): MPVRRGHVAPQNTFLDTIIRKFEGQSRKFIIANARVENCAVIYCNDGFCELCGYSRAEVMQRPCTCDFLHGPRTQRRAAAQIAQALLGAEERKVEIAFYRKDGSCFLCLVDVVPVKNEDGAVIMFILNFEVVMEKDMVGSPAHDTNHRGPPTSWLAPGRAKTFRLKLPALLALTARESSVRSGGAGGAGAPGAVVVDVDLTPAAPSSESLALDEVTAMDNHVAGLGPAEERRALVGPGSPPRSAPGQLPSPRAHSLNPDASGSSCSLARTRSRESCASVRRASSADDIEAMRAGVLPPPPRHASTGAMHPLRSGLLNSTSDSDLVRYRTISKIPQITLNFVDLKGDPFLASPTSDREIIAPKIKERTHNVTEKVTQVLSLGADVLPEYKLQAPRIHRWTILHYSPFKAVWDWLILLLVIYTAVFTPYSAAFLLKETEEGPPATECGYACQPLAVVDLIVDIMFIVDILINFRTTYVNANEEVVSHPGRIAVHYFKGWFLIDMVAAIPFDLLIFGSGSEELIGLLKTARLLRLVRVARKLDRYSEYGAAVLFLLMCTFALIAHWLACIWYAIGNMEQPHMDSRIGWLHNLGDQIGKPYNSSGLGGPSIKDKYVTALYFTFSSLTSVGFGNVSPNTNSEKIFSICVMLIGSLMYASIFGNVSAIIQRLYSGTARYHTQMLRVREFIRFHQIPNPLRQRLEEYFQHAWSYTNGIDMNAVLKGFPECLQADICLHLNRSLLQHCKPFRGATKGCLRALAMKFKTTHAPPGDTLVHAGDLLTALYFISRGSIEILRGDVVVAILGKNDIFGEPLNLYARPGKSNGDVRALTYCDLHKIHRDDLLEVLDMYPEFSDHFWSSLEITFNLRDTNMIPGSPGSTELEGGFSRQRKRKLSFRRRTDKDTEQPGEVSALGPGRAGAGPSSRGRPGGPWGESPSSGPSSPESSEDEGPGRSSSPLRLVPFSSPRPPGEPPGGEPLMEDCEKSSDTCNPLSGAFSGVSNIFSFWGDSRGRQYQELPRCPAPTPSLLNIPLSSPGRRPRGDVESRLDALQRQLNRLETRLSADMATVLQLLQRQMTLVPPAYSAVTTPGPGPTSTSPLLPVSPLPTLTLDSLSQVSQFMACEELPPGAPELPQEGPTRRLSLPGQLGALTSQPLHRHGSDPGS
For the compound `CCc1cc2c(=O)nc3n(c2s1)Cc1ccccc1/C3=C(/O)c1ccc(F)cc1`, the “hERG current change (%, negative = inhibition) at 10uM” value worked out at -3.7%.

Regarding `CCOC(=O)c1sc(=NC(=O)COc2ccc(Cl)cc2)n(C)c1C`, the “hERG current change (%, negative = inhibition) at 10uM” value is on record as 3.44%.

On to `CCOc1ccc(-n2c(-c3ccccc3)nnc2-c2ccccc2)cc1`, for which the “hERG current change (%, negative = inhibition) at 10uM” value is on record as -6.7%.

For the compound `O=C(c1ccco1)N1CCN(C(=O)C2CC(=O)N(c3ccc(Cl)cc3)C2)CC1` (stereo not drawn), the “hERG current change (%, negative = inhibition) at 10uM” value was -75.4%.

Consider `COc1ccccc1NC(=O)COC(=O)[C@@H]1CCCN1C(=O)c1cccs1`, for which the “hERG current change (%, negative = inhibition) at 10uM” value is -40.6%.

As to `CC(=O)N1CCc2cc(S(=O)(=O)NCCC(=O)NC3CCCc4ccccc43)ccc21` (stereo not drawn), the “hERG current change (%, negative = inhibition) at 10uM” value was 2.54%.

For `Cc1cccc(Nc2nc(N)nc(CCl)n2)c1`, the “hERG current change (%, negative = inhibition) at 10uM” value came to -0.698%.

As to `CC1CN(C(=O)CSc2nc(-c3ccccc3)cs2)CC(C)O1` (stereo not drawn), the “hERG current change (%, negative = inhibition) at 10uM” value is 3.57%.

For `Cc1ccc(Cn2c(SCC(=O)N/N=C/c3ccc(C)o3)nc3ccccc32)cc1`, the “hERG current change (%, negative = inhibition) at 10uM” value is -61.1%.

Regarding `Cl.OC(Cc1ccccc1)(c1ccccc1)C1CN2CCC1CC2` (stereo not drawn), the “hERG current change (%, negative = inhibition) at 10uM” value came to -49.7%.

On to `O=C(CCN1CCN(c2ccc([N+](=O)[O-])cc2)CC1)c1ccc(Cl)cc1`, for which the “hERG current change (%, negative = inhibition) at 10uM” value is -72.4%.

In the case of `Cc1c(C)n(CCc2ccccc2)c2ncnc(NCCCN(C)C)c12`, the “hERG current change (%, negative = inhibition) at 10uM” value was -58%.

For the compound `CCC1(CCc2ccncc2)C(=O)NC(=O)NC1=O`, the “hERG current change (%, negative = inhibition) at 10uM” value is -4.69%.

For `CSc1nc2ccccc2cc1/C=C(\C#N)c1cccc(Cl)c1`, the “hERG current change (%, negative = inhibition) at 10uM” value is 8.2%.

`CCN1C(=O)N[C@H](c2ccccc2)C(C(C)=O)=C1C`: the “hERG current change (%, negative = inhibition) at 10uM” value is recorded as 8.38%.

Regarding `COC(=O)c1ccc(-c2nc(CN3CCN(Cc4cccc(C)c4)CC3)c(C)o2)cc1`, the “hERG current change (%, negative = inhibition) at 10uM” value came out at -25.3%.

With `Cc1c(-c2ccc(/C=N/NC(=O)C(=O)Nc3ccccc3F)o2)cccc1[N+](=O)[O-]`, the “hERG current change (%, negative = inhibition) at 10uM” value is 21.1%.

As to `Cc1ccccc1N1C(=O)NC(=O)/C(=C\c2cc(C)n(C)c2C)C1=O`, the “hERG current change (%, negative = inhibition) at 10uM” value is -3.79%.

For `Cc1ccc(S(=O)(=O)/N=C2\C=C(Nc3cccc(C(=O)O)c3)C(=O)c3ccccc32)c(C)c1`, the “hERG current change (%, negative = inhibition) at 10uM” value amounted to 27.9%.

Consider `O=C(O)c1ccc(Br)c(S(=O)(=O)N2CCCC2)c1`, for which the “hERG current change (%, negative = inhibition) at 10uM” value is reported as 9.91%.

With `CCOc1cc(NC(=O)c2ccccc2C)c(OCC)cc1NC(=O)C1=Cc2ccccc2OC1`, the “hERG current change (%, negative = inhibition) at 10uM” value is recorded as 9.99%.

For the compound `c1ccc(Cn2nc(-c3ccccc3)nc2-c2ccccc2)cc1`, the “hERG current change (%, negative = inhibition) at 10uM” value came out at -2.5%.

Regarding `CCn1nc(C)cc1C(=O)N1CCCC(N(C)CCc2ccc(OC)c(OC)c2)C1` (stereo not drawn), the “hERG current change (%, negative = inhibition) at 10uM” value is listed as -16.2%.

For `Cc1cccc(CSc2nc3nc(C)cc(C)n3n2)c1`, the “hERG current change (%, negative = inhibition) at 10uM” value is listed as -27.9%.
